Screens from PubChem BioAssay.
The list is not random: actives were taken first. Their share in the collection is about 2.6%.
697 NFkB inh: inhibitors of the PMA/ionomycin-induced NF-kB reporter in 697 B cells. actives 0.33% (n = 330,000). AID 435022. 697 B-cell NF-kB luciferase reporter, 16 h. inhibition, % at 4 µM; in the data active means inhibition above about 35%
H9c2 TAG inh: triacylglycerol accumulation inhibition. H9c2 cells, Nile Red lipid (TAG) fluorescence; cells loaded with 200 µM oleic acid. inhibition, % at 12.5 µM. actives 0.66% (n = 230,000);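 active means pattern-corrected inhibition of lipid staining of at least 50% with the nuclear-stain viability signal not falling by more than 50%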;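 further: 0% = DMSO wells and 100% = triacsin C control wells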
Gli-Sufu block: blocks Gli-Sufu signaling in a luciferase reporter. Sufu-KO-LIGHT fibroblasts, Gli luciferase reporter luminescence. inhibition, % at 5 µM. actives 0.74% (n = 340,000);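 active means inhibition above about 55%, limit read from the data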;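 further: 0% = DMSO-treated cells and 100% = wells with medium but no cells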
Jurkat NFkB inh: inhibitors of the PMA/ionomycin-induced NF-kB reporter in Jurkat cells; PMA/ionomycin-induced NF-kB luciferase reporter, luminescence; inhibition, % at 4 µM; actives 0.53% (n = 330,000); in the data active means inhibition above about 50%
H9c2 protect: protects H9c2 cardiomyocytes from peroxide injury. H2O2 injury protection, ATPLite, 2 h. protection from H2O2 cell death, % at 20 µM. actives 0.63% (n = 360,000);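 active means compounds giving at least 50% protection of heart cells from peroxide-induced death in the single-dose screen, raw or plate-pattern-corrected value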;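 further: 0% = DMSO wells with peroxide and 100% = DMSO wells without peroxide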
COUP-TFII inh: NR2F2 (human) inhibition, primary screen; P24468; HEK293T NGFI-A luciferase reporter, luminescence; actives 0.7% (n = 370,000); inhibition, % at 8.6 µM;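 active means inhibition above a per-plate cutoff, mean inhibition of test wells between control levels plus 3 SD, cut at about 38% in these data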;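 further: cells cotransfected with COUP-TFII expression vector driving the NGFI-A reporter; 0% = median of COUP-TF2 test wells and 100% = reporter-only cells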
Target sequence (P24468 whole entry, looked up): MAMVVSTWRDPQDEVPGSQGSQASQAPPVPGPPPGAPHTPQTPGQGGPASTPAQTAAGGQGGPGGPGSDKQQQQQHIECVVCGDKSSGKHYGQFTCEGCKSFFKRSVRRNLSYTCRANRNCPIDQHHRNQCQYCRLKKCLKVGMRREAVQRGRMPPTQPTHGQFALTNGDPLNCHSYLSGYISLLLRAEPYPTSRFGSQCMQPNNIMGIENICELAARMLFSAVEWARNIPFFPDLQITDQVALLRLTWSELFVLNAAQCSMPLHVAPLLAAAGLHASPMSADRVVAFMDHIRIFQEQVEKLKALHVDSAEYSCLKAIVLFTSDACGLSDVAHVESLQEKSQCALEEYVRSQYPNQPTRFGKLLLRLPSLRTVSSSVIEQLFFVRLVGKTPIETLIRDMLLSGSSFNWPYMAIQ
* = called active by the depositor; / = no result shown.

SMILES	697 NFkB inh	H9c2 TAG inh	Gli-Sufu block	Jurkat NFkB inh	H9c2 protect	COUP-TFII inh
C=CCn1c(SCc2c(C)noc2C)nc2cc(C(=O)O)ccc2c1=O	2.2	-4.4	0.3	8.4	5.8	-5.6
CCCCCc1cc(=O)oc2c(C(CCN3CCCC(C)C3)c3cc(OC)c(OC)c(OC)c3)c(OC)cc(OC)c12 (stereo not drawn)	6.5	78.9	5.7	24.2	-20.5	/
Nn1c(SCC(=O)N2c3ccccc3Sc3ccc(Cl)cc32)nnc1-c1n[nH]c2c1CCC2	/	/	/	/	/	-9.5
COc1ccccc1-c1sc2cc3c(cc2c1-c1ccc(OCCN2CCCCC2)cc1)OCO3	-21.6	62.7*	29.1	1.1	-34.9	17.1
CC(OC(=O)c1cc2c(ccc3ccccc32)oc1=O)c1nc2ccccc2s1 (stereo not drawn)	-0.4	/	4.7	-14.1	68.8*	-3.3
CCOC(=O)C1=C(C(=O)OCC)C2N(Cc3ccc(Br)cc3)c3ccccc3[C@@]23C[C@@H](C(=O)OC)N(S(=O)(=O)c2cccs2)C3=N1 (stereo partly drawn)	/	/	/	/	/	4.7
CNC(C)C#Cc1c(-c2cc(OC)c(OC)c(OC)c2)noc1C (stereo not drawn)	7.9	11.9	-22.1	-2.8	5.5	2.4
Oc1c(CN2CCCCC2)cc(COCc2ccccc2)c2cccnc12	-32.9	154.1	92.3*	7.9	25.0	-3.4
COc1ccccc1C=CC(=O)C=Cc1ccccc1OC	/	16.8	-8.2	/	6.5	49.8*
Cc1ccc(C)c(CN2C(=O)COc3ccccc32)c1	-17.9	-8.4	6.4	-14.0	1.5	3.1
COc1ccc2[nH]c3c(c2c1)CCN[C@]31C(=O)N(Cc2cn(Cc3ccccc3)nn2)c2ccc(F)cc21	/	/	/	/	/	2.9
COC(=O)C1=C(C)N(CCc2ccc(OC)cc2)C(=O)C1	6.0	4.1	1.4	8.6	100.3*	-4.4
CC(C)(C)N(Cc1ccc2c(c1)OCO2)C(=O)/C=C\S(=O)c1ccccc1 (stereo not drawn)	/	82.7*	3.1	/	0.0	11.0
OCc1ccccc1OCc1ccccc1	/	/	/	/	/	-8.9
O=C1CCC[C@H]2C[C@H](NCc3ccccc3Cl)CC[C@]23CCCN13	/	/	/	/	/	6.8
Cc1ccc2nsnc2c1S(=O)(=O)N(Cc1cc2cccc(C)c2[nH]c1=O)CC1CCCO1 (stereo not drawn)	32.6	/	-5.8	16.0	80.0*	4.6
CN(C)CC/C=C1\c2ccccc2Sc2ccc(Cl)cc21	-2.4	12.8	11.4	-6.1	10.0	-6.9
CCn1c(/C=C/N(C(C)=O)c2ccccc2)[n+](CCCS(=O)(=O)[O-])c2cc(Cl)c(Cl)cc21	8.7	7.9	-9.8	-0.3	-2.5	-29.5
COC(=O)[C@]12C[C@H](CC(=O)NCCCCc3ccccc3)C(=O)N(Cc3ccc(Cl)cc3Cl)C1=C[C@H](C(C)(C)C)O[C@@H]2C	/	/	/	/	/	4.4
C[C@H]1C2CC(OC(=O)Nc3ccc(F)cc3)C(C2)[C@H]2CCCCN21 (stereo partly drawn)	/	/	/	/	/	21.8
COc1cc(CN2C[C@@H](CO)O[C@@H](n3cnc4c(Nc5ccccc5)ncnc43)C2)cc(OC)c1OC	/	23.2	/	/	79.1*	14.8
O=C(N/N=C/c1ccccn1)c1ccc(NC(=O)c2cccc([N+](=O)[O-])c2)cc1	-34.6	/	-15.4	-9.2	69.3*	15.2
Cc1ccc(NC(=O)C(=Cc2ccc(C(=O)O)cc2)C(=O)Nc2ccc(C)cc2C)c(C)c1	-137.0	55.8*	25.8	31.5	-4.5	/
COc1cc(C(=O)Nc2cc3c(cc2N2CCCCC2)n(C)c(=O)n3C)cc(OC)c1OC	25.8	/	44.3	1.5	53.2*	-40.5
Cc1ccc(N=Cc2cccc(O)c2O)c(C)c1	-28.7	-2.6	/	4.4	72.7*	3.8
SMILES	697 NFkB inh	H9c2 TAG inh	Gli-Sufu block	Jurkat NFkB inh	H9c2 protect	COUP-TFII inh
COC(=O)C[C@@H]1CC[C@@H]2[C@H](COc3ccc(NC(=O)Nc4c(C)noc4C)cc3C(=O)N2C)O1	/	/	/	/	/	2.1
COc1cccc(OC)c1C(=O)Nc1ccc(Br)c(C(=O)c2ccccc2)c1	2.2	/	-17.2	-2.7	54.5*	-4.5
CC(C)(C)c1ccc(-c2nnc(SCC(=O)c3ccc4ccccc4c3)n2-c2ccc(Cl)cc2)cc1	/	/	/	/	/	10.4
CC(=O)c1ccc(N=Cc2c(O)n(-c3cc(Cl)ccc3N3CCOCC3)c(=O)c3ccccc23)cc1	0.9	52.3*	-9.5	7.7	17.5	16.2
O=C(CCc1nc2ccccc2c(=O)[nH]1)NNC(=O)c1ccc(F)cc1	10.9	12.3	4.0	-4.6	78.1*	19.2
CN(C)S(=O)(=O)c1ccc2nc(COCc3nc4ccc(S(=O)(=O)N(C)C)cc4[nH]3)[nH]c2c1	/	/	/	/	/	17.7
COc1cc(CN2C[C@@H](CO)O[C@@H](n3cnc4c(NC5CCC5)ncnc43)C2)cc(OC)c1OC	/	15.7	/	/	6.1	-8.6
CCc1ccc(/C=C/C(=O)c2cc(Br)ccc(=O)c2O)cc1	-22.1	/	3.2	5.8	10.3	-8.5
Nc1ncnc2c1ncn2[C@H]1C[C@H](O)[C@@H](CO)O1	17.5	/	-4.2	-0.1	8.3	3.2
O=C1/C(=N\S(=O)(=O)c2cccs2)C([n+]2cccc(Cc3ccccc3)c2)=C([O-])c2ccccc21	-18.9	73.4*	18.5	31.5	-13.6	/
Cc1cc2[nH]c3c(c[n+](C)c4ccccc34)c2cc1C	22.7	127.3*	6.4	34.9	-15.9	-68.7
COc1ccc2c(c1)[C@@]1(OCCC=C[C@H]1C)C(=O)N2Cc1ccccc1C(F)(F)F	/	/	/	/	/	-14.6
Clc1ccc(-c2cccs2)nn1	-21.9	-10.0	27.6	4.0	-1.7	5.3
COC(=O)/C=C/c1ccc(OC(=O)OC)c(OC(=O)OC)c1	/	/	19.5	/	61.9*	-19.1
COc1cc2sc(-c3ccccc3OC)c(-c3ccc(OCCN4CCCCC4)cc3)c2cc1OC	-2.1	81.2*	14.0	-1.2	-21.7	-7.9
O=c1[nH]c2c(c3c1CCCC3)CCCC2	22.6	/	11.4	-19.8	74.4*	-20.1
O=C(CCc1nc2ccccc2c(=O)[nH]1)NNC(=O)COc1ccc(Br)cc1	18.0	1.4	1.5	-2.5	44.9	-13.3
Cc1ccc(CNC(=O)c2ccc(N3CCC4(CC3)CC(c3cccc(Br)c3)=NO4)c([N+](=O)[O-])c2)cc1	13.8	/	19.7	32.5	-2.6	6.5
O=C(NCc1ccco1)Nc1c(Cl)cc(Cl)cc1Cl	/	/	/	/	/	8.3
N#C/C(=C\c1ccc(N2CCOCC2)c([N+](=O)[O-])c1)c1nc2ccccc2[nH]1	-14.0	/	0.4	-20.3	61.5*	-16.0
COc1ccc(CCNc2c3ccccc3nc3ccccc23)cc1OC	-10.1	55.4*	5.0	14.4	-3.2	-8.8
O=c1[nH]c(CN2CCCC2)nc2sc3c(c12)CCC3	12.3	-5.5	9.7	1.7	55.8*	0.2
C#CCOCCOCCOCCNc1nc(N2CCN(C(=O)CCCCCCCCCCNC(=O)[C@H](CCCCN)n3cc(CCO)nn3)CC2)nc(N2CCN(C(=O)CCCCCCCCCCNC(=O)[C@H](CCCN=C(N)N)n3cc(C[C@@H](C)CC)nn3)CC2)n1	1.0	-44.7	13.6	14.8	-4.9	/
COc1cccc(Cn2nc(C(=O)O)c3ccccc3c2=O)c1	23.4	-0.6	-0.5	-11.7	64.0*	-0.5
COc1ccc(-n2c(SCc3nc4ccccc4[nH]3)nc3ccccc3c2=O)cc1	/	/	/	/	/	14.1
